Assay results taken from the antibiotic and cytotoxicity screens of Wong et al. (2023).
Among all 39,000 compounds or so, about 1,500 (3.8%) were called active. For the sample, actives were picked, then their nearest neighbours and some compounds at random.

Tested on: HSkMC (human skeletal muscle cells)
Assay: cytotoxicity call (relative viability < 0.9)
Conditions: 10 µM

| Compound | cytotoxicity call |
| --- | --- |
| COCC(=O)Nc1ccc2c(c1)C(=O)N(C)C[C@@H](OC)[C@@H](C)CN(Cc1cccc(F)c1)[C@@H](C)CO2 | inactive |
| C[C@H]1CN([C@@H](C)CO)C(=O)c2c(c3ccccc3n2C)-c2ccccc2CO[C@@H]1CN(C)C(=O)c1cc(Cl)cc(Cl)c1 | inactive |
| C[C@H]1CN([C@@H](C)CO)C(=O)c2cccc(NC(=O)C3CCOCC3)c2O[C@H]1CN(C)Cc1ccccc1 | inactive |
| C[C@@H]1CN([C@@H](C)CO)C(=O)c2cc(NC(=O)Nc3ccc(F)cc3)ccc2O[C@@H](C)CCCCO[C@@H]1CN(C)Cc1ccc2c(c1)OCO2 | inactive |
| COc1ccc(CN(C)C[C@H]2OCCCC[C@@H](C)Oc3ccc(NC(=O)c4ccccc4)cc3C(=O)N([C@H](C)CO)C[C@H]2C)cc1 | inactive |
| COc1ccc(CN(C)C[C@@H]2OCCCC[C@H](C)Oc3ccc(NC(=O)Nc4ccc(C(F)(F)F)cc4)cc3C(=O)N([C@H](C)CO)C[C@@H]2C)cc1 | active |
| Cc1noc(C)c1NC(=O)N(C)C[C@@H]1Oc2ccc(NC(=O)Cn3cnnn3)cc2CC(=O)N([C@@H](C)CO)C[C@H]1C | inactive |
| Cc1ccc(S(=O)(=O)Nc2ccc3c(c2)C(=O)N([C@H](C)CO)C[C@H](C)[C@@H](CN(C)Cc2ccncc2)OCCCC[C@H](C)O3)cc1 | inactive |
| C[C@@H]1CCCCO[C@H](CN(C)CC2CCCCC2)[C@@H](C)CN([C@H](C)CO)C(=O)c2cc(NC(=O)Nc3ccccc3)ccc2O1 | inactive |
| CO[C@@H]1CN(C)C(=O)c2cc(NC(=O)Nc3ccccc3F)ccc2OC[C@@H](C)N(Cc2ccccc2C(=O)O)C[C@@H]1C | inactive |
| CC(C)[Si]1(C(C)C)OCc2cc(-c3ccc(-c4ccc(Cl)c(Cl)c4)o3)nc(-c3ccccc3)c21 | inactive |
| C[C@H](CO)N1C[C@H](C)[C@@H](CN(C)Cc2ccc(F)cc2)Oc2cc(C#CC3CC3)ccc2S1(=O)=O | inactive |
| C[C@H]1CN([C@@H](C)CO)C(=O)c2cc(NC(=O)Nc3ccc4c(c3)OCO4)ccc2O[C@@H]1CN(C)Cc1ccc(C(F)(F)F)cc1 | inactive |
| C[C@@H]1CN([C@H](C)CO)S(=O)(=O)c2ccc(/C=C/c3ccccc3)cc2O[C@@H]1CN(C)C(=O)Nc1cc(F)ccc1F | inactive |
| Cc1ccc(S(=O)(=O)Nc2ccc3c(c2)C(=O)N([C@@H](C)CO)C[C@@H](C)[C@@H](CN(C)Cc2ccc(Cl)c(Cl)c2)OCCCC[C@@H](C)O3)cc1 | active |
| CC(C)NC(=O)Nc1ccc2c(c1)CC(=O)N([C@@H](C)CO)C[C@@H](C)[C@@H](CN(C)S(=O)(=O)c1cn(C)cn1)O2 | inactive |
| COCC(=O)N1C[C@@H](C)[C@@H](OC)CN(C)C(=O)c2ccc(NC(=O)c3ccc(OC)cc3)cc2OC[C@@H]1C | inactive |
| C[C@@H]1CCCCO[C@H](CN(C)S(=O)(=O)c2ccccc2)[C@H](C)CN([C@@H](C)CO)C(=O)c2cc(NS(=O)(=O)c3ccc(Cl)cc3)ccc2O1 | inactive |
| COc1ccc(S(=O)(=O)N(C)C[C@H]2OCc3cnnn3CCCC(=O)N([C@@H](C)CO)C[C@@H]2C)cc1 | inactive |
| COc1ccc(S(=O)(=O)Nc2cccc3c2O[C@@H](CN(C)C(=O)Nc2c(C)noc2C)[C@@H](C)CN([C@H](C)CO)C3=O)cc1 | inactive |
| C[C@@H]1CN([C@H](C)CO)C(=O)c2cccc(NC(=O)Nc3cccc4ccccc34)c2O[C@@H]1CN(C)C(=O)Nc1ccc(C(F)(F)F)cc1 | active |
| CS(=O)(=O)Nc1ccc2c(c1)[C@H]1C[C@H](CC(=O)NCc3ccc(-c4ccccc4)cc3)O[C@H](CO)[C@H]1O2 | inactive |
| Cc1cc(C(=O)Nc2cccc3c2O[C@H](CN(C)Cc2ccncc2)[C@H](C)CN([C@H](C)CO)C3=O)n(C)n1 | inactive |

| Compound | cytotoxicity call |
| --- | --- |
| CCOc1cc2ncc(C#N)c(Nc3ccc(OCc4ccccn4)c(Cl)c3)c2cc1NC(=O)/C=C/CN(C)C | active |
| CCS(=O)(=O)Nc1ccc2c(c1)C(=O)N(C)[C@@H]1CC[C@H](CC(=O)NCCCN3CCOCC3)O[C@@H]1CO2 | inactive |
| CC(C)c1c(O)ccc2c1CCC1C(C)(C)C(=O)CCC21C (configuration not stated) | inactive |
| O=C(O)c1ccc(O)c(O)c1O | inactive |
| COc1ccc(CN(C)C[C@H]2OCCCC[C@@H](C)Oc3ccc(NS(=O)(=O)c4ccc(OC)cc4)cc3C(=O)N([C@@H](C)CO)C[C@H]2C)cc1 | inactive |
| C[C@H](CO)N1C[C@H](C)[C@@H](CN(C)S(C)(=O)=O)Oc2ccc(NS(=O)(=O)c3cccs3)cc2CC1=O | inactive |
| Cc1c2oc3c(C)ccc(C(=O)N[C@@H]4C(=O)N[C@@H](C(C)C)C(=O)N5CCC[C@H]5C(=O)N(C)CC(=O)N(C)[C@@H](C(C)C)C(=O)O[C@@H]4C)c3nc-2c(C(=O)N[C@@H]2C(=O)N[C@@H](C(C)C)C(=O)N3CCC[C@H]3C(=O)N(C)CC(=O)N(C)[C@@H](C(C)C)C(=O)O[C@@H]2C)c(N)c1=O | inactive |
| CC/C(=C\C(=O)O)c1ccccc1 | inactive |
| C[C@@H]1CCCCO[C@H](CN(C)Cc2ccc(C(=O)O)cc2)[C@H](C)CN([C@H](C)CO)C(=O)c2cc(NC(=O)Nc3ccc(C(F)(F)F)cc3)ccc2O1 | inactive |
| C[C@H]1CCCCO[C@H](CN(C)Cc2ccc(Cl)c(Cl)c2)[C@@H](C)CN([C@@H](C)CO)C(=O)c2cc(NC(=O)CCC(F)(F)F)ccc2O1 | inactive |
| Cc1ccc(F)c(S(=O)(=O)N2[C@@H]3CC[C@@H](C3)[C@H]2c2nc3cccc(OCc4ccc(F)cc4)c3[nH]2)c1 | inactive |
| CCCC(=O)Nc1ccc2c(c1)OC[C@@H](C)N(C(=O)CN1CCOCC1)C[C@@H](C)[C@H](OC)CN(C)C2=O | inactive |
| C[C@@H]1CN([C@@H](C)CO)C(=O)Cc2cc(NC(=O)Nc3cccc4ccccc34)ccc2O[C@@H]1CN(C)CC1CCCCC1 | inactive |
| C[C@@H]1CN([C@H](C)CO)C(=O)c2cc(NC(=O)Nc3ccccc3)ccc2O[C@H]1CN(C)Cc1ccc(-c2ccccc2)cc1 | inactive |
| COc1cc2nc(N3CCN(C(=O)C4CCCO4)CC3)nc(N)c2cc1OC.Cl (configuration not stated) | inactive |
| Cc1ccc(O)c(C(C)(C)C)c1 | inactive |
| CO[C@H]1CN(C)C(=O)c2cc(NS(C)(=O)=O)ccc2OC[C@@H](C)N(C(=O)c2ccc3c(c2)OCO3)C[C@@H]1C | inactive |
| CCC(C)C(N)C(=O)O (configuration not stated) | inactive |
| C[C@@H]1CCCCO[C@H](CN(C)S(=O)(=O)c2ccc(F)cc2)[C@@H](C)CN([C@H](C)CO)C(=O)c2cc(NC(=O)Nc3ccc(C(F)(F)F)cc3)ccc2O1 | inactive |
| C[C@H](CO)N1C[C@H](C)[C@@H](CN(C)CC2CCCCC2)Oc2ccc(NC(=O)Nc3ccc(F)cc3)cc2CC1=O | inactive |
| COc1ccccc1C#Cc1ccc2c(c1)O[C@H](CN(C)Cc1ccncc1)[C@@H](C)CN([C@H](C)CO)S2(=O)=O | inactive |
| C[C@@H]1CN([C@H](C)CO)C(=O)c2cc(NS(C)(=O)=O)ccc2O[C@@H](C)CCCCO[C@H]1CN(C)S(=O)(=O)c1cccs1 | inactive |
| C[C@@H]1CN([C@H](C)CO)C(=O)c2cc(NC(=O)Nc3ccc(F)cc3)ccc2O[C@H]1CN(C)Cc1ccc(Cl)c(Cl)c1 | inactive |

| Compound | cytotoxicity call |
| --- | --- |
| C[C@H](CO)N1C[C@H](C)[C@H](CN(C)Cc2ccc(-c3ccccc3)cc2)Oc2ccc(NS(=O)(=O)c3ccccc3)cc2CC1=O | inactive |
| NC(CC(=O)N1CCn2c(nnc2C(F)(F)F)C1)Cc1cc(F)c(F)cc1F.O.O=P(O)(O)O (configuration not stated) | inactive |
| O=C(C[C@H]1C[C@H]2c3cc(NC(=O)NC4CCCC4)ccc3O[C@H]2[C@@H](CO)O1)NCc1ccc(-c2ccccc2)cc1 | inactive |
| C[C@@H]1CN([C@H](C)CO)C(=O)c2cc(NC(=O)Cc3cn(C)c4ccccc34)ccc2O[C@H]1CN(C)Cc1ccc(Cl)c(Cl)c1 | active |
| C[C@H](CO)N1C[C@H](C)[C@@H](CN(C)Cc2ccc(Cl)c(Cl)c2)Oc2ccc(NC(=O)Nc3ccc4c(c3)OCO4)cc2CC1=O | active |
| C[C@H]1CCCCO[C@H](CN(C)C(=O)C2CCCCC2)[C@@H](C)CN([C@@H](C)CO)C(=O)c2cc(NC(=O)Nc3ccc(C(F)(F)F)cc3)ccc2O1 | active |
| S=C(NCCCc1cnc[nH]1)NCCCN(Cc1ccc(Cl)c(Cl)c1)c1ccc(Br)cn1 | active |
| Cc1noc(C)c1NC(=O)N(C)C[C@H]1Oc2ccc(NC(=O)Nc3cccc4ccccc34)cc2C(=O)N([C@@H](C)CO)C[C@H]1C | inactive |
| O=C(C[C@@H]1CC=CCC[C@H](Cc2ccc(F)cc2)C(=O)OC[C@@H](Cc2c[nH]c3ccccc23)NC1=O)N[C@@H](CO)Cc1ccccc1 | inactive |
| COc1ccc(CN(C)C[C@H]2OCCCC[C@@H](C)Oc3ccc(NC(=O)Nc4ccc(C(F)(F)F)cc4)cc3C(=O)N([C@H](C)CO)C[C@@H]2C)cc1 | active |
| COc1ccc(NC(=O)Nc2ccc3c(c2)C(=O)N([C@@H](C)CO)C[C@@H](C)[C@@H](CN(C)Cc2ccc(C(F)(F)F)cc2)O3)cc1 | inactive |
| C[C@H]1CCCCO[C@H](CN(C)C(=O)Nc2cccc3ccccc23)[C@@H](C)CN([C@@H](C)CO)C(=O)c2cc(NS(=O)(=O)c3cccs3)ccc2O1 | inactive |
| Cc1noc(C)c1NC(=O)Nc1ccc2c(c1)C(=O)N([C@H](C)CO)C[C@@H](C)[C@@H](CN(C)Cc1ccc(Cl)c(Cl)c1)OCCCC[C@H](C)O2 | active |
| Cc1ccc(S(=O)(=O)Nc2ccc3c(c2)C(=O)N([C@H](C)CO)C[C@H](C)[C@@H](CN(C)C(=O)Nc2c(C)noc2C)OCCCC[C@H](C)O3)cc1 | inactive |
| C=CCC[C@@H](Cc1ccc(F)cc1)C(=O)O[C@H](CNC(=O)[C@@H](CC=C)CC(=O)N(CCO)Cc1ccccc1)c1ccccc1 | active |
| O=C(CCCCn1c(=O)[nH]c2ccccc2c1=O)N1CCN(c2ncccn2)CC1 | inactive |
| C[C@@H]1CN([C@@H](C)CO)C(=O)Cc2cc(NC(=O)Cc3cn(C)c4ccccc34)ccc2O[C@@H]1CN(C)Cc1ccc(-c2ccccc2)cc1 | inactive |
| C[C@H]1CN([C@@H](C)CO)C(=O)c2cccc(NS(=O)(=O)c3cccs3)c2O[C@H]1CN(C)S(=O)(=O)c1ccc(F)cc1 | inactive |
| C[C@@H]1CN([C@@H](C)CO)C(=O)c2cc(NC(=O)Nc3ccc(C(F)(F)F)cc3)ccc2O[C@H]1CN(C)Cc1ccc(Oc2ccccc2)cc1 | active |
| C[C@@H]1CCCCO[C@H](CN(C)S(=O)(=O)c2cn(C)cn2)[C@H](C)CN([C@@H](C)CO)C(=O)c2cc(NC(=O)Nc3ccc(C(F)(F)F)cc3)ccc2O1 | inactive |
| O=C(O)Cn1c(=O)n(CC(=O)O)c2ccccc21 | inactive |
